Results published in PubChem BioAssay.
For some of these results: Entries with a potency or affinity are not part of this list. Activity calls are given as the source filed them.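 The calls were made as follows, unless noted: active = fluorescence ratio normalized to control raised more than 50% in primary screen plus both repeat runs; inactive = the rest.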

Columns and labels:
[1] = test system: TRPC4 beta (transient receptor potential cation channel C4), mouse; experiment: TRPC4 cation channel opening, retest – cell-based, Fluo4 calcium, HEK293 TRPC4beta/mu-opioid, duplicates, 10 µM, confirmation (AID 2426); settings: Fluo4 calcium fluorescence, at 10 µM; stronger effect = higher value
[2] = test system: transient receptor potential cation channel C4 beta (TRPC4), mouse; experiment: TRPC4 cation channel opening, second retest – cell-based, second round, Fluo4, HEK293 TRPC4beta/mu-opioid, 1 µM, confirmation (AID 2461;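 active = primary screen active and over 50% activation in each of two duplicate runs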); settings: Fluo4 calcium fluorescence, at 1 µM; stronger effect = higher value
[3] = test system: TRPC4 (transient receptor potential cation channel C4 beta), mouse; experiment: potentiation of DAMGO EC20 TRPC4 response – cell-based, second round, Fluo-4, HEK293 TRPC4beta/mu-opioid, 1 µM, confirmation (AID 2554;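 active = primary screen hit whose fluorescence ratio, in both repeats, exceeds the weak agonist control mean by 3 SD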); settings: DAMGO EC20, Fluo-4 calcium flux, at 1 µM; stronger effect = higher value
[4] = test system: TRPC4 beta (transient receptor potential cation channel C4), mouse; experiment: potentiation of DAMGO EC20 TRPC4 response – cell-based, Fluo-4, HEK293 TRPC4beta/mu-opioid, confirmation (AID 2555;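 active = primary screen hit whose calcium fluorescence ratio, in both repeats, exceeds the weak agonist control mean by 3 SD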); settings: DAMGO EC20, Fluo-4 calcium flux, at 10 µM; stronger effect = higher value
[5] = target: Short transient receptor potential channel 4 (Mus musculus) (UniProt Q9QUQ5); experiment: blockers of DAMGO-evoked TRPC4 calcium flux – cell-based, Fluo4, HEK293 TRPC4beta/mu-opioid, confirmation (AID 2636;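 active = calcium signal cut by more than 3 SD below the full-agonist control yet still positive, in both repeats and the earlier primary screen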); settings: at 10 µM; stronger effect = higher value
[6] = target: Short transient receptor potential channel 4 (Mus musculus) (UniProt Q9QUQ5); experiment: blockers of DAMGO-evoked TRPC4 calcium flux – cell-based, second round, Fluo4, HEK293 TRPC4beta/mu-opioid, 1 µM, confirmation (AID 2637;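 active = calcium signal ratio cut to more than 3 SD under the fully stimulated control mean yet still positive, in both repeats and the primary screen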); settings: at 1 µM; stronger effect = higher value
[7] = target: Short transient receptor potential channel 4 (Mus musculus) (UniProt Q9QUQ5); experiment: calcium entry via TRPC4 opening agents – cell-based, HEK293 TRPC4/mu-opioid, Fluo-4 calcium, dose response (AID 434937;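 active = primary screen activator hit with a dose response curve and TRPC4 channel activation at any tested dose; inactive = no activation, no dose response, or not a primary hit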)
[8] = target: Short transient receptor potential channel 4 (Mus musculus) (UniProt Q9QUQ5); experiment: potentiation of DAMGO-evoked TRPC4 calcium signal – cell-based, HEK293 TRPC4/mu-opioid, Fluo-4 calcium, EC20 DAMGO, dose response (AID 434941;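 active = earlier screen potentiator hit that boosts the TRPC4 ion channel at some dose, with a dose response; inactive = no potentiation, no dose response, or not a prior hit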;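 also: calcium entry triggered by an EC20 dose of DAMGO at the co-expressed mu-opioid receptor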)
[9] = target: Short transient receptor potential channel 4 (Mus musculus) (UniProt Q9QUQ5); experiment: block of DAMGO-driven TRPC4 calcium entry – cell-based, HEK293 TRPC4/mu-opioid, Fluo-4 calcium, dose response (AID 434942;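 active = primary screen inhibitor hit that blocks the TRPC4 channel at some tested dose, yielding a dose curve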)
[10] = target: Short transient receptor potential channel 6 (Mus musculus) (UniProt Q61143); experiment: TRPC6 blockade by TRPC4 inhibitor hits – cell-based, HEK293, membrane potential dye, duplicate, selectivity assay for TRPC4 inhibitor project, confirmation (AID 434948;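 active = active in primary screen and both duplicates, each dropping signal beyond three positive-control SD with fluorescence still positive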); settings: HEK293 TRPC6, membrane potential dye fluorescence, at 10 µM, stimulated with maximal-effect acetylcholine; stronger effect = higher value
[11] = target: Short transient receptor potential channel 6 (Mus musculus) (UniProt Q61143); experiment: TRPC6 opening by TRPC4 activator hits – cell-based, HEK293, membrane potential dye, duplicate, selectivity assay for TRPC4 activator project, confirmation (AID 434950;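 active = membrane potential signal rise above negative control mean plus 3 SD in both duplicates, also active in the earlier TRPC4 screen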); settings: HEK293 TRPC6, membrane potential fluorescence, at 10 µM; activation: stronger effect = higher value; outcome: activation
[12] = target: Short transient receptor potential channel 6 (Mus musculus) (UniProt Q61143); experiment: positive modulators of mouse TRPC6 channel – HEK293 cells, membrane potential dye, duplicate, selectivity assay for TRPC4 potentiator project, confirmation (AID 434952;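 active = compound raising the membrane signal above positive-control mean plus 3 SD in both repeats, and a primary screen hit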); settings: HEK293 TRPC6, membrane potential dye fluorescence, at 10 µM, maximal acetylcholine added after compound; stronger effect = higher value
[13] = target: Short transient receptor potential channel 4 (Mus musculus) (UniProt Q9QUQ5); experiment: calcium flux activators in TRPC4/5HT1a cells, counter-screen for TRPC4 activator project, cell-based, second counter screen, HEK293 TRPC4/5HT1a, Fluo-4 (AID 434977;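 active = calcium signal rise above buffer-control mean plus 5 SD in both duplicates, and also a hit in the primary screen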); settings: Fluo-4 calcium flux, at 10 µM; stronger effect = higher value
[14] = serotonin-gated TRPC4 signal block – cell-based, second counter screen, HEK293 TRPC4/5HT1a, Fluo-4, counter-screen for TRPC4 inhibitor project, confirmation (AID 434978;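 active = primary screen active whose calcium signal fell more than 3 SD beyond the full-serotonin control mean in both duplicate plates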;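 also: serotonin given first at submaximal then at maximal dose after compound preincubation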); settings: Fluo-4 calcium flux, at 10 µM, serotonin added to trigger calcium flux; stronger effect = higher value
[15] = test system: TRPC4 (mouse), co-expressed with 5HT1a in HEK293; experiment: enhancement of serotonin-evoked TRPC4 response – cell-based, second counter screen, HEK293 TRPC4/5HT1a, Fluo-4, counter-screen for TRPC4 potentiator project, confirmation (AID 434979;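 active = signal rise over 3 SD above mean of control wells given weak agonist, in both repeats and first screen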); settings: Fluo-4 calcium flux, at 10 µM, serotonin added at its EC20 dose; stronger effect = higher value
[16] = nonspecific calcium rise without TRPC4 – cell-based, HEK293 mu-opioid receptor line, counter-screen for TRPC4 activator project, confirmation (AID 449723;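 active = hit in primary screen, with calcium signal over 5 SD above buffer well mean in both duplicates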;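 also: counter screen cells carry the mu-opioid receptor alone and lack TRPC4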); settings: HEK293 mu-opioid cells, Fluo-4 calcium fluorescence, at 10 µM; stronger effect = higher value
[17] = nonspecific potentiation of DAMGO calcium response – cell-based, HEK293 mu-opioid receptor line, counter-screen for TRPC4 allosteric potentiator project, confirmation (AID 449724;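 active = calcium signal rise more than 3 SD above the low-dose agonist control mean, in both duplicate plates and the primary screen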); settings: HEK293 mu-opioid receptor cells, Fluo-4 calcium flux, at 10 µM, compound added before EC20 DAMGO stimulus; stronger effect = higher value

Sequence of Short transient receptor potential channel 6 (Mus musculus) (Q61143 whole entry, looked up): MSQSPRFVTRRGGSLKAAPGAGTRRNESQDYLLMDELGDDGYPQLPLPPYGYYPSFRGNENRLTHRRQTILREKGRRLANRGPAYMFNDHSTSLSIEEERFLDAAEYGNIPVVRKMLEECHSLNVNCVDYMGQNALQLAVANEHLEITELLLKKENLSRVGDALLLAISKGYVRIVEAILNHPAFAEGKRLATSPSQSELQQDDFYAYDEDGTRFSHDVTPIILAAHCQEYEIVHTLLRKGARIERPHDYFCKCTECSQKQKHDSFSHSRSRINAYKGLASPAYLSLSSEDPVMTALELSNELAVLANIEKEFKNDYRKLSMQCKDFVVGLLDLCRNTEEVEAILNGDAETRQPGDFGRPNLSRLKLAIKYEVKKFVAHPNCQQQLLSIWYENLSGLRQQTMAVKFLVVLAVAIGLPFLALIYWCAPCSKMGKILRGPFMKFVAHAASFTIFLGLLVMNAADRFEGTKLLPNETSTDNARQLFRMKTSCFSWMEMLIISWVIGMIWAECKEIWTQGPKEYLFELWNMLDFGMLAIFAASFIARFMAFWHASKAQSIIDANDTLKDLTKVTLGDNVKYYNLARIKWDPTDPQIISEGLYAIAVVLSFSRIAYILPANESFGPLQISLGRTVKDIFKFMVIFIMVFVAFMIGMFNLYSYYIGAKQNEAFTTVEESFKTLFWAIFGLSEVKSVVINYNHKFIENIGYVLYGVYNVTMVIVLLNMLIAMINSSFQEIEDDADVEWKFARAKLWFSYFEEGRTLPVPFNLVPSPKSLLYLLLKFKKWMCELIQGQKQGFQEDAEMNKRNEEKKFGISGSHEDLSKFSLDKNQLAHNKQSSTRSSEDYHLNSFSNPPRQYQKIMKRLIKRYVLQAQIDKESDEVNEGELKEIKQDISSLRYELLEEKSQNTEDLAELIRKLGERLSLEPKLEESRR
Sequence of Short transient receptor potential channel 4 (Mus musculus) (Q9QUQ5 whole entry, looked up): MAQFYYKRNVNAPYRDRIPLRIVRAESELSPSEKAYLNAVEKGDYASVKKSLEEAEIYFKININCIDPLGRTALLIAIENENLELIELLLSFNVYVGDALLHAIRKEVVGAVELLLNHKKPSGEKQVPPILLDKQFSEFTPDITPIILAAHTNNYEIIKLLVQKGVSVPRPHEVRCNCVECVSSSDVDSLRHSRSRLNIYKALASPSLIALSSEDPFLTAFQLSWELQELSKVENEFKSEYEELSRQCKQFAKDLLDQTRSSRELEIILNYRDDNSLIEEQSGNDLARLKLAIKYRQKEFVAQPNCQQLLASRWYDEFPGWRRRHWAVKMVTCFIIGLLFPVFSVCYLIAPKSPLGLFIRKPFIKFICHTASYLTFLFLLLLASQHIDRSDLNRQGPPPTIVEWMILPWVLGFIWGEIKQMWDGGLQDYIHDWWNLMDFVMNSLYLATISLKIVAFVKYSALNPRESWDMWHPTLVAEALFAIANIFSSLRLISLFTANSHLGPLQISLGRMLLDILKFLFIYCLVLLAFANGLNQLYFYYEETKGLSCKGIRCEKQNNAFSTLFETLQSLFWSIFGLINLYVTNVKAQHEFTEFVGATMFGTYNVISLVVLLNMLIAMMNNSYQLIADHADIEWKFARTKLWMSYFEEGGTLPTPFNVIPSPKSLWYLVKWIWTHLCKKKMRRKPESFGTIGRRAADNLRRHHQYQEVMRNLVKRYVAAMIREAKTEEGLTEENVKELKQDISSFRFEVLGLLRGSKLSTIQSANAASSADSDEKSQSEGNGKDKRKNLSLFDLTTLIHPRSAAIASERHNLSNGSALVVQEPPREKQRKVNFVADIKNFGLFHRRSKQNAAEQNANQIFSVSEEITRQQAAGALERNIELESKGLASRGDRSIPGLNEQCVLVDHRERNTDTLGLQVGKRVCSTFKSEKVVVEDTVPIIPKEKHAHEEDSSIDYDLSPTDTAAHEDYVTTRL

O=S(=O)(c1ccc(Oc2ccc(Br)cc2)cc1)N1CCOCC1
inactive: outcome [1] | outcome [2] | outcome [3] | outcome [4] | outcome [5] | outcome [6] | outcome [7] | outcome [8] | outcome [9] | outcome [10] | outcome [11] | outcome [12] | outcome [13] | outcome [14] | outcome [15] | outcome [16] | outcome [17]

CN(C)c1ccc(C(=S)N2CCN(c3ccc([N+](=O)[O-])cc3)CC2)cc1
active: potentiation [15] 8.7%
inactive: outcome [1] | outcome [2] | outcome [3] | outcome [4] | outcome [5] | outcome [6] | outcome [7] | outcome [8] | outcome [9] | outcome [10] | outcome [11] | outcome [12] | outcome [13] | outcome [14] | outcome [16] | outcome [17]

Cc1ccc(Cl)c(OCCN2CCCC(C)C2)c1 (stereo not drawn)
inactive: outcome [1] | outcome [2] | outcome [4] | outcome [5] | outcome [6] | outcome [7] | outcome [8] | outcome [9] | outcome [10] | outcome [11] | outcome [12] | outcome [13] | outcome [14] | outcome [16] | outcome [17]
active: potentiation [3] 25% | potentiation [15] 7.06%

Cc1ccc(/C=C/C(=O)NC2CCCCCCC2)o1
active: potentiation [4] 16% | potentiation [15] 19.1%
inactive: outcome [1] | outcome [2] | outcome [3] | outcome [5] | outcome [6] | outcome [7] | outcome [8] | outcome [9] | outcome [10] | outcome [11] | outcome [12] | outcome [13] | outcome [14] | outcome [16] | outcome [17]

O=C1CC2(CCN(S(=O)(=O)c3ccccc3)CC2)Oc2ccccc21
active: potentiation [4] 52% | potentiation [15] 28.7%
inactive: outcome [1] | outcome [2] | outcome [3] | outcome [5] | outcome [6] | outcome [7] | outcome [8] | outcome [9] | outcome [10] | outcome [11] | outcome [12] | outcome [13] | outcome [14] | outcome [16] | outcome [17]

CC(=O)N1N=C(c2c(-c3ccccc3)c3cc(C)ccc3[nH]c2=O)CC1c1ccco1 (stereo not drawn)
active: potentiation [4] 10% | potentiation, percent of control [12] 186% | potentiation [15] 15.5%
inactive: outcome [1] | outcome [2] | outcome [3] | outcome [5] | outcome [6] | outcome [7] | outcome [8] | outcome [9] | outcome [10] | outcome [11] | outcome [13] | outcome [14] | outcome [16] | outcome [17]

CSCC[C@H](NC(=O)N1CCn2c1nc1ccccc12)C(=O)NCc1ccc(F)cc1
active: potentiation [4] 27%
inactive: outcome [1] | outcome [2] | outcome [3] | outcome [5] | outcome [6] | outcome [7] | outcome [8] | outcome [9] | outcome [10] | outcome [11] | outcome [12] | outcome [13] | outcome [14] | outcome [15] | outcome [16] | outcome [17]

COc1cc2cc(C)c(SCC(=O)N3CCN(C(=O)c4ccco4)CC3)nc2cc1OC
inactive: outcome [1] | outcome [2] | outcome [3] | outcome [4] | outcome [5] | outcome [6] | outcome [7] | outcome [8] | outcome [9] | outcome [10] | outcome [11] | outcome [12] | outcome [13] | outcome [14] | outcome [15] | outcome [16] | outcome [17]

CN(CC(=O)Nc1ccc(F)cc1)C(=O)COC(=O)c1ccccc1
active: potentiation [3] 27% | potentiation [4] 25% | potentiation [15] 23.8%
inactive: outcome [1] | outcome [2] | outcome [5] | outcome [6] | outcome [7] | outcome [8] | outcome [9] | outcome [10] | outcome [11] | outcome [12] | outcome [13] | outcome [14] | outcome [16] | outcome [17]

COc1ccc(OC)c(NC(=O)COC(=O)Cc2ccc(-c3ccccc3)cc2)c1
active: potentiation [15] 31.8%
inactive: outcome [1] | outcome [2] | outcome [3] | outcome [4] | outcome [5] | outcome [6] | outcome [7] | outcome [8] | outcome [9] | outcome [10] | outcome [11] | outcome [12] | outcome [13] | outcome [14] | outcome [16] | outcome [17]

COC(=O)CSc1nnc(CNS(=O)(=O)c2ccc(Br)cc2)n1C
inactive: outcome [1] | outcome [2] | outcome [3] | outcome [4] | outcome [5] | outcome [6] | outcome [7] | outcome [8] | outcome [9] | outcome [10] | outcome [11] | outcome [12] | outcome [13] | outcome [14] | outcome [15] | outcome [16] | outcome [17]

CSc1ncccc1C(=O)OCC(=O)N(CC(C)C)c1c(N)n(Cc2ccccc2)c(=O)[nH]c1=O
inactive: outcome [1] | outcome [2] | outcome [3] | outcome [4] | outcome [5] | outcome [6] | outcome [7] | outcome [8] | outcome [9] | outcome [10] | outcome [11] | outcome [12] | outcome [13] | outcome [14] | outcome [15] | outcome [16] | outcome [17]

CC1(C)CC(=O)C(C=NCCN2CCN(C3CC(=O)N(c4cccc(Br)c4)C3=O)CC2)=C(O)C1 (stereo not drawn)
active: potentiation [3] 12% | potentiation [15] 16.8%
inactive: outcome [1] | outcome [2] | outcome [4] | outcome [5] | outcome [6] | outcome [7] | outcome [8] | outcome [9] | outcome [10] | outcome [11] | outcome [12] | outcome [13] | outcome [14] | outcome [16] | outcome [17]

CN(C)C(CNC(=O)c1ccc(S(=O)(=O)NCc2ccco2)cc1)c1ccccc1 (stereo not drawn)
inactive: outcome [1] | outcome [2] | outcome [3] | outcome [4] | outcome [5] | outcome [6] | outcome [7] | outcome [8] | outcome [9] | outcome [10] | outcome [11] | outcome [12] | outcome [13] | outcome [14] | outcome [15] | outcome [16] | outcome [17]
